Results published in PMC5540273 (PLoS ONE, 2017).

Tests used:
Conditions in all cases: concentration: 1 μM,replicates: in singlicate; n = 1
[1] = system: T1, NIM1
T1 construct: gene MGC42105

[2] = system: NLK
[3] = system: T2, OSR1
T2 construct: gene OXSR1

[4] = system: PAK1
[5] = system: PAK2
[6] = system: PAK3
[7] = system: PAK4
[8] = system: PAK6
[9] = system: PAK7
[10] = system: T3, PCTK1
T3 construct: gene CDK16

[11] = system: T4, PCTK2
T4 construct: gene CDK17

[12] = system: T5, PCTK3
T5 construct: gene CDK18

[13] = system: PDGFRA
[14] = system: PDGFRB
[15] = system: PDPK1
[16] = system: PFTAIRE2
[17] = system: T6, PFTK1
T6 construct: gene CDK14

[18] = system: PHKG1
[19] = system: PHKG2
[20] = system: PIK3C2B
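Further: KINOMEscan kinase panel screen.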

| Structure (SMILES) | %Inh [1] [%] | %Inh [2] [%] | %Inh [3] [%] | %Inh [4] [%] | %Inh [5] [%] | %Inh [6] [%] | %Inh [7] [%] | %Inh [8] [%] | %Inh [9] [%] | %Inh [10] [%] | %Inh [11] [%] | %Inh [12] [%] | %Inh [13] [%] | %Inh [14] [%] | %Inh [15] [%] | %Inh [16] [%] | %Inh [17] [%] | %Inh [18] [%] | %Inh [19] [%] | %Inh [20] [%] |
| --- | --- | --- | --- | --- | --- | --- | --- | --- | --- | --- | --- | --- | --- | --- | --- | --- | --- | --- | --- | --- |
| Cc1ccc(C(=O)Nc2ccc(Oc3ccc4nc(NC(=O)C5CC5)cn4c3)c(F)c2)c(=O)n1-c1ccccc1 | 0 | 7 | 0 | 0 | 2 | 12 | 0 | 8 | 0 | 0 | 2 | 0 | 98.2 | 96.5 | 0 | 9 | 0 | 26 | 0 | 0 |
| Cn1ccc2ncnc(Oc3ccc(NC(=O)Nc4cccc(C(F)(F)F)c4)c(F)c3)c21 | 0 | 18 | 0 | 14 | 12 | 0 | 6 | 0 | 0 | 0 | 17 | 1 | 99.1 | 100 | 17 | 0 | 0 | 18 | 0 | 0 |
| CN(c1ccccc1CNc1nc(Nc2ccc3c(c2)CC(=O)N3)ncc1C(F)(F)F)S(C)(=O)=O | 0 | 0 | 0 | 0 | 0 | 68 | 2 | 0 | 11 | 28 | 49 | 4 | 3 | 83 | 34 | 35 | 8 | 35 | 25 | 0 |
| Cn1ccc2ncnc(Oc3ccc(NC(=O)Nc4ccnc(C(F)(F)F)c4)c(Cl)c3)c21 | 0 | 14 | 0 | 23 | 13 | 100 | 7 | 0 | 0 | 21 | 0 | 0 | 97 | 100 | 0 | 5 | 0 | 24 | 8 | 0 |
| Cl.c1ccc(Oc2ccc(Nc3ccnc4cc(-c5ccc(CN6CCNCC6)o5)ccc34)cc2)nc1 [GW567142] | 0 | 15 | 0 | 7 | 0 | 0 | 0 | 0 | 0 | 1 | 0 | 2 | 78 | 98.5 | 0 | 25 | 11 | 0 | 0 | 0 |
| CN1CCN(CCCNc2nccc(-c3c(-c4ccc(F)cc4)nn4cc(C(N)=O)ccc34)n2)CC1 [GW622475] | 9 | 70 | 19 | 26 | 22 | 34 | 0 | 7 | 24 | 6 | 20 | 12 | 0 | 63 | 0 | 33 | 11 | 14 | 26 | 8 |
| Cn1ccc2ncnc(Oc3ccc(NC(=O)Nc4cnn(C(C)(C)C)c4)c(Cl)c3)c21 | 0 | 38 | 6 | 13 | 34 | 45 | 5 | 19 | 0 | 24 | 5 | 0 | 99.6 | 100 | 5 | 0 | 0 | 0 | 0 | 27 |
